KDM4E inh = qHTS Assay for Inhibitors of Human Jumonji Domain Containing 2E (JMJD2E); Lysine-specific demethylase 4E (Homo sapiens), B2RXH2; JMJD2E catalytic domain, FDH-coupled NADH fluorescence (FDH is formaldehyde dehydrogenase); Potency, µM (highest dose often 57.1 µM), most hits filed as inhibitors; actives 1.6% (n = 230,000); active means well fitted inhibition curve with a large enough effect, not every such curve was filed as active; inconclusive means small, poorly fitted or top-dose-only effect, or another doubt; inactive means no such curve, though single readings can be large or run the other way; further: nearly all actives have a fitted effect of over 50% in size
PI5P4K alpha inh = qHTS for Inhibitors of phosphatidylinositol 5-phosphate 4-kinase (PI5P4K) | AID 652105, 2013 | max response, % | actives 1.2% (n = 330,000) | PI5P4Kalpha enzyme, ADP-Glo luminescence, 60 min; hits give low values | Phosphatidylinositol 5-phosphate 4-kinase type-2 alpha (Homo sapiens), P48426; active means max response of -50% or lower; inconclusive means between -30% and -50%; inactive means -30% or higher; further: value at the top dose of about 77 µM
Target sequence (P48426 whole entry, looked up): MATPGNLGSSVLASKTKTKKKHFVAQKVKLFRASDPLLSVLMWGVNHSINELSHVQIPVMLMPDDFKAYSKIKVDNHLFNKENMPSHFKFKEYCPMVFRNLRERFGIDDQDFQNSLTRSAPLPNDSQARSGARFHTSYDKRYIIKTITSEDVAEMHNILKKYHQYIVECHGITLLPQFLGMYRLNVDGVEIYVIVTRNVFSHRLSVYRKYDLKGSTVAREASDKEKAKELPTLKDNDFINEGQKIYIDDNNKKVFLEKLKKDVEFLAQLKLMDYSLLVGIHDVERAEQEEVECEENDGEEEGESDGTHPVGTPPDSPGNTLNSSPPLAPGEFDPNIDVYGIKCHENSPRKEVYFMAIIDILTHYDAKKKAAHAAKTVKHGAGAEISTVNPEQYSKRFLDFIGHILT
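qHTS, 1536-well: enzyme/substrate mix, compound by pin tool, 5 microM ATP final; RT 60 min; ADP-Glo reagents 1 (45 min) then 2 (30 min); luminescence.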
BAZ2B inh = qHTS Assay for Inhibitors of BAZ2B; Bromodomain adjacent to zinc finger domain protein 2B (Homo sapiens), Q9UIF8; AlphaScreen BAZ2B-H3K14Ac peptide displacement; Potency, µM (series often up to 114 µM), actives largely listed as inhibitors; actives 4.4% (n = 360,000); AID 504333, 2011; further: nearly all actives have a fitted effect of over 60% in size
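Multi-concentration screen (max 110 uM) measuring displacement of acetylated histone H3 peptide from BAZ2B by AlphaScreen, using 50 nM protein, 50 nM peptide and 10 ug/mL streptavidin donor plus Ni-chelate acceptor beads.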
JMJD2A Tudor inh = qHTS Assay for Inhibitors of JMJD2A-Tudor Domain. AID 504339, 2011. Potency, µM (highest dose often 114 µM), usual class: inhibitors. actives 4.4% (n = 390,000). AlphaScreen JMJD2A-Tudor / H3K4me3 peptide binding; further: nearly all actives have a fitted effect of over 50% in size
L3MBTL1 inh = qHTS Assay for the Inhibitors of L3MBTL1; actives 0.66% (n = 230,000); AlphaScreen L3MBTL1–H3K9me1 peptide binding; Potency, µM (series often up to 57.1 µM), hits mostly inhibitors; further: nearly all actives have a fitted effect of over 60% in size
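AlphaScreen proximity signal between nickel-chelate acceptor and streptavidin donor beads (final 10 ug/mL) reports binding of 50 nM L3MBTL1 to 75 nM biotin-H3 K9me1 peptide; complex incubated with compounds 30 min at room temperature; cefsulodin titration as control.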
HP1b chromo inh = HTS for Inhibitors of HP1-beta Chromodomain Interactions with Methylated Histone Tails | Chromobox protein homolog 1 (Homo sapiens), P83916 | AlphaScreen HP1-beta / biotin-H3K9me3 peptide binding | Potency, µM (highest dose often 114 µM), usual class: inhibitors | actives 0.56% (n = 390,000) | AID 540317, 2011; further: nearly all actives have a fitted effect of over 70% in size
Target sequence (P83916 whole entry, looked up): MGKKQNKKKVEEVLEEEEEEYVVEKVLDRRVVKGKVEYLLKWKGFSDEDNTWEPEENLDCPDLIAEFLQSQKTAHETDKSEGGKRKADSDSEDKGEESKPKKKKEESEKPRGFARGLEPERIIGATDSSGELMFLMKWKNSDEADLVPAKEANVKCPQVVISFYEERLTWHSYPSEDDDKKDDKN
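AlphaScreen: HP1-beta (50 nM) preformed 30 min with biotin-H3(1-18)K9me3 peptide (50 nM) in PBS pH 7.4, 0.01% Tween-20. Compound added for 30 min at RT, then streptavidin donor/nickel chelate acceptor beads (10 ug/mL) for 30 min.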
Numbers stand for hits; 0 = inactive; ? = inconclusive; - = not tested or not shown; ! = not active in a repeat; [ ] = remark or other dose. In the library only some 5.7% were active in any assay of this set; here they are far more common. Unless noted, the call rests on the fitted dose curve; in most records, active means well fitted inhibition curve with a large enough effect; inconclusive means small, poorly fitted or top-dose-only effect; inactive means no such curve, though single readings can be large or run the other way.

SMILES	KDM4E inh	PI5P4K alpha inh	BAZ2B inh	JMJD2A Tudor inh	L3MBTL1 inh	HP1b chromo inh
O=C(OCC#CCSc1nnc(-c2cccc3ccccc23)o1)c1ccncc1	-	-	-	0	-	-
O=C(CSc1nccn1C1CCCC1)Nc1cccc(F)c1	-	-	79.4µM	0	-	0
COc1ccc(CCC(C)NCC(C)c2ccccc2)cc1 (stereo unspecified)	-	0	0	0	0	0
Cc1cccnc1NC(=O)c1ccc2c(c1)OCCO2	-	0	0	0	0	0
CC1CCN(c2ccc(NC(=S)NC(=O)c3ccco3)cc2)CC1	0	0	8.91µM	?	0	0
CC(c1ccccc1)N1C(=O)c2ccc(C(=O)Nc3ccccc3C(=O)O)cc2C1=O (stereo unspecified)	-	?	?	?	-	0
NN/C(=C\[N+](=O)[O-])Nc1ccccc1	0	0	56µM	0	?	0
COc1c(O)c(O)c2oc(-c3ccccc3)cc(=O)c2c1OC	32µM	0	?	?	0	0
Cc1nn(-c2ccccc2)c(N2CCCC2)c1/C=N/Nc1ccc(S(=O)(=O)Nc2ccccc2)cc1[N+](=O)[O-]	0	0	?	5µM	0	?
CNc1nc(-c2ccccn2)nnc1-c1ccccc1	?	0	0.89µM	5.6µM	-	0
Cc1cc2c(s1)c1cnn(Cc3c(F)c(F)c(C)c(F)c3F)c(=O)c1n2C	-	-	-	0	-	-
O=C(N/N=C/c1coc2ccccc2c1=O)c1cc(O)cc(O)c1	0	-54.0	0	0	-	0
O=C1C(Nc2ccccc2)=C/C(=N/S(=O)(=O)c2cccs2)c2ccccc21	?	0	2.8µM	4µM	6.3µM	11µM
O=C(Nc1nn[nH]n1)c1ccc(S(=O)(=O)N2CCCCC2)cc1	0	0	71µM	?	0	0
CC(C)(C)C(=O)C(C(c1ccccc1)N1CCOCC1)N1CCOCC1 (stereo unspecified)	-	0	-	0	-	0
CCCn1cnc2cc(NCc3cccc(OC)c3)ccc21	?	-	?	?	0	0
O=C(Cn1ccc2cc(S(=O)(=O)N3CCCCCC3)ccc21)NCc1ccccc1Cl	-	-	0	0	-	0
CCOC(=O)c1[nH]c(C)c(C(=O)N2CCN(c3cccc(Cl)c3)CC2)c1C	0	-	50.1µM	?	0	0
Cc1ccc2nc3c(c(Nc4ccc(C)c(C)c4)c2c1)CCC3	-	-	32µM	?	-	0
COc1ccc(NC(=O)c2c(NCc3cccs3)sc3c2CCCC3)cc1	-	-	0	?	-	0
CCOc1ccc(NC(=O)c2c(NC(=O)CNCCN3CCOCC3)sc3c2CCC3)cc1	-	0	45µM	79µM	-	0
COc1cccc(/C=N/NC(=O)C(=O)N2CCCC2)c1O	0	-	15.8µM	79.4µM	22.4µM	0
CCN(CC)CCCN(C(=O)c1ccccc1C)c1nc(-c2ccc(OC)cc2)cs1	-	0	50µM	45µM	0[2.29 µM]	0
Cc1ccc(C)c(N2CCN(S(=O)(=O)c3ccc(C(=O)N(C)C)s3)CC2)c1	-	-	0	0	-	0
CCCN1CNc2c(c(=O)[nH]c(=S)n2CCc2cccc(Cl)c2Cl)C1	-	-	-	0	-	0
SMILES	KDM4E inh	PI5P4K alpha inh	BAZ2B inh	JMJD2A Tudor inh	L3MBTL1 inh	HP1b chromo inh
COc1ccc(N2CCN(c3oc(Cc4ccccc4)nc3C#N)CC2)cc1	0	-	8.9µM	20µM	0	0
COc1cc(/C=N/NC(=O)c2cccc(S(=O)(=O)N3CCCC3)c2)ccc1O	-	0	0	0	0	0
COc1cccc(/C=N/NC(=O)CSc2ccccc2C)c1O	28.2µM	0	0	0	0	0
Cc1cc(=O)oc2cc(OCC(=O)N3CCOCC3)ccc12	?	0	0	79µM	0	0
O=C(CSc1nc2c(oc3ccccc32)c(=O)n1-c1ccccc1)Nc1ccc(F)c(Cl)c1	-	-	0	0	-	0
O=C(NCc1ccccc1Cl)c1ccc(NC(=O)N2CCSc3ncccc32)cc1	-	-	0	0	-	0
Nc1ccccc1C(=O)NCc1ccccc1	?	0	0	35µM	-	0
S=c1[nH]nc(C2CCCCC2)n1/N=C/c1cccc(Cl)c1Cl	-	0	0	0	-	0
CCOC(=O)C1CCN(C(=O)CCc2nnc3ccc(NCc4ccco4)nn23)CC1	-	0	?	0	-	0
CC(=O)NC1C(=O)N(CCN2CCOCC2)c2ccc(Br)cc21 (stereo unspecified)	-	0	10µM	8.9µM	-	?
Cc1cccc(C(=O)N2CCc3cc(CNC(=O)c4ccco4)ccc32)c1	-	-	0	0	-	0
COc1c(N)c2c(c([N+](=O)[O-])c1OC)C(=O)OC2	-	0	-	0	-	0
O=C(N/N=C/c1ccccc1O)C(=O)N1CCCCCC1	-	0	79.4µM	?	-	0
Cc1ccc(S(=O)(=O)c2c(N)n(CCCN(C)C)c3nc4ccccc4nc23)cc1	?	0	0	0	0	0
CC1CCCN(C(=O)c2cc(S(=O)(=O)N3CCCCC3)c[nH]2)C1 (stereo unspecified)	-	0	0	0	0	0
CCCOc1ccc(C(=O)NC(=S)Nc2nc3ccc(C)cc3s2)cc1	0	-	0	-	0	-
CCc1ccc2c(c1)NC(c1cccs1)=NC(c1ccc(F)cc1)=N2	-	-	?	?	-	0
CNC(=O)c1cc2c(n(-c3ccc(C)cc3)c1=O)CC(C)(C)CC2=O	-	-	0	0	-	0
COc1cc(/C=N/N2C(=O)CSC2=S)cc(Br)c1O	?	-75	40µM	45µM	32µM	?
